Among the data in PubChem BioAssay (NCATS) are Potency and activity change, positive = activation values, retold here.

In experiment [1] the target is Cytochrome P450 3A4 (Homo sapiens) (UniProt P08684). Kind of experiment: qHTS Assay for Inhibitors and Substrates of Cytochrome P450 3A4 (AID 884). Further: potency means the concentration at half of the fitted maximal effect; nearly all actives have a fitted effect of over 50% in size. The method, boiled down:
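Luminescent readout of luciferin produced by CYP3A4 (20 nM) dealkylation of Luciferin-PPXE, 25 uM (its KM). NADPH-driven reaction ran 60 min at RT after 10 min compound preincubation; data scaled to 57 uM ketoconazole as 100% inhibition.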
(Quantitative high-throughput screening tests each substance at several concentrations.)

Experiment [2] has the same target. Kind of experiment: qHTS Assay for Activators of Cytochrome P450 3A4 (AID 885). Further: nearly all actives have a fitted effect of over 65% in size. The procedure, abridged: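 Activators are scored by enhanced luminescence from CYP3A4 conversion of luciferin-PPXE (25uM, equal to KM) to luciferin, after 60 min at RT with an NADPH-regenerating system.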

The structures appear in SMILES notation. Values joined by “and” are separate entries in the source; they are usually repeats but may differ in a detail not shown here. Equal entries are not always repeated. Unmarked numbers belong to inactive results. Results filed as inconclusive are left out. Active and inactive are the calls of the source. The call rests on the fitted dose curve; in most records, active means well fitted curve in the direction sought with a large enough effect; inconclusive means small, poorly fitted or top-dose-only effect, or another doubt; inactive means no such curve, though single readings can be large; an effect the other way counts as inactive or inconclusive.

Sequence of Cytochrome P450 3A4 (Homo sapiens) (P08684 whole entry, looked up): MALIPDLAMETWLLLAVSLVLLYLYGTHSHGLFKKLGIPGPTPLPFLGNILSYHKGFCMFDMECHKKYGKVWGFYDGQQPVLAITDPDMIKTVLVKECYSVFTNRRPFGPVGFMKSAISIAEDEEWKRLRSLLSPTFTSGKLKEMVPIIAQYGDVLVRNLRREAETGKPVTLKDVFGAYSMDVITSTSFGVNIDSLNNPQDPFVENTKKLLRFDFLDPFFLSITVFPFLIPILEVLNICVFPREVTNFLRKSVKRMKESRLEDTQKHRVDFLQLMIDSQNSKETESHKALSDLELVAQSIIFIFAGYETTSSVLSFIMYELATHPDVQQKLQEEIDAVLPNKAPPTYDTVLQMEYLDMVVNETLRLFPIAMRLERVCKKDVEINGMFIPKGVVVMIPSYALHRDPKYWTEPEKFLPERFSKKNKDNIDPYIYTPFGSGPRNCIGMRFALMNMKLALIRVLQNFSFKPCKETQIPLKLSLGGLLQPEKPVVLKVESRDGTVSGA

Regarding `C=CC[C@@H]1C=C[C@@H](O/N=C\[C@@H](OC)[C@H](C)/C=C\CC(=O)OC)[C@@H](CO)O1`, in experiment [1], the Potency is 3.16 µM (active). Further, in experiment [2], the activity change, positive = activation was -64.1% [at 11.4 µM].

For the compound `Cc1nn(-c2ccccc2)nc1CNC(=O)C(C)Cc1ccccc1` (stereo not drawn), the Potency in experiment [1] was 2.51 µM (active). Also, in experiment [2], the Potency result is “inactive”.

Turning to `CCC1=C(OC(=O)N(CC)CC)N2C(=O)OC(=NCC3CC3)[C@]2(Cc2ccccc2)[C@H]2C1=CC[C@H]1C(=O)N(c3ccccc3)C(=O)[C@H]12`, the Potency in experiment [1] was 2.51 µM (active). In addition, the Potency result in experiment [2] is “inactive”.

On to `CCC1=C(OC(=O)N(CC)CC)N2C(=O)OC(=NCCc3c[nH]c4ccccc34)[C@]2(C)[C@H]2C1=CC[C@H]1C(=O)NC(=O)[C@H]12`, for which, in experiment [1], the Potency is 2.51 µM (active). In experiment [2], the Potency entry was “inactive”.

Regarding `CCC1=C(OC(=O)N(CC)CC)N2C(=O)OC(=NCC(=O)OC)[C@]2(Cc2ccccc2)[C@H]2C1=CC[C@H]1C(=O)N(c3ccccc3)C(=O)[C@H]12`, in experiment [1], the Potency is 3.16 µM (active). Besides, the Potency result in experiment [2] was “inactive”.

As to `O=C(N/N=C1/C[C@@H](O)[C@@H](O)[C@@H]2[C@@H]3C(=O)N(Cc4ccc5c(c4)OCO5)C(=O)[C@H]3CC[C@H]12)OCc1ccccc1`, the Potency in experiment [1] is 3.98 µM (active). Further, the activity change, positive = activation in experiment [2] is -89.7% [at 11.4 µM].

`CCC1=C2CC[C@H]3C(=O)N(C)C(=O)[C@H]3[C@H]2[C@@]2(C)C(=NCc3ccccc3)OC(=O)N2C1=O`: the Potency in experiment [1] was 12.6 µM (active). Further, the Potency result in experiment [2] was “inactive”.

In the case of `CCN1C(=O)[C@@H]2[C@H](C1=O)[C@@H]1C[C@H]3C(=O)N(CC)C(=O)[C@H]3[C@@H]3C1=C(C(=O)N1C(=O)O/C(=N\CC4CC4)[C@]31C)[C@@H]2C`, the Potency in experiment [1] was 15.8 µM (active). The Potency result in experiment [2] was “inactive”.

As to `CCC1=C(OC(=O)N(CC)CC)N2C(=O)OC(=NCCc3c[nH]c4ccccc34)[C@]2(Cc2ccccc2)[C@H]2C1=CC[C@H]1C(=O)N(c3ccccc3)C(=O)[C@H]12`, the Potency in experiment [1] is 6.31 µM (active). In addition, the Potency entry in experiment [2] is “inactive”.

Turning to `CCC1=C2CC[C@H]3C(=O)N(C)C(=O)[C@H]3[C@H]2[C@@]2(Cc3ccccc3)C(=NCCc3c[nH]c4ccccc34)OC(=O)N2C1=O`, the Potency in experiment [1] was 1.26 µM (active). Also, the Potency result in experiment [2] is “inactive”.

Regarding `N#Cc1ccc(C23CC4(C2)[C@H](CN(Cc2cccnc2)[C@@H]4c2ccccc2)C3c2ccccc2)cc1` (stereo partly drawn), the Potency in experiment [1] was 3.98 µM (active). In addition, the Potency entry in experiment [2] was “inactive”.

Take `CCC1=C(OC(=O)N(CC)CC)N2C(=O)OC(=NCC(=O)OC)[C@]2(Cc2ccccc2)[C@H]2C1=CC[C@H]1C(=O)NC(=O)[C@H]12`: the Potency in experiment [1] was 6.31 µM (active). Also, the Potency result in experiment [2] is “inactive”.

As for `Cn1c(N)c(C(=O)COC(=O)c2cc(-c3ccco3)nc3ccccc23)c(=O)n(Cc2ccccc2)c1=O`, in experiment [1], the Potency was 10 µM (active). The Potency entry in experiment [2] was “inactive”.

Turning to `CCC1=C(OC(=O)N(CC)CC)N2C(=O)OC(=NCCc3c[nH]c4ccccc34)[C@]2(Cc2ccccc2)[C@H]2C1=CC[C@H]1C(=O)NC(=O)[C@H]12`, in experiment [1], the Potency is 2 µM (active). For the same compound, the Potency entry in experiment [2] is “inactive”.

For `CO[C@H]1COC(=O)C/C=C\[C@H](C)[C@@H](OC)COC(=O)[C@H](Cc2ccccc2)NC(=O)C/C=C\[C@@H]1C`, in experiment [1], the Potency was 3.16 µM (active). Besides, the activity change, positive = activation in experiment [2] was -62.1% [at 11.4 µM].

In the case of `NC(N)=NCCC[C@H](NC(=O)CC1(CC(=O)N2CCN(C3c4ccccc4NC(=O)c4ccccc43)CC2)CCCC1)C(=O)NCCn1c(=O)n(-c2ccccc2)n(-c2ccccc2)c1=O` (stereo partly drawn), the Potency in experiment [1] is 12.6 µM (active). In addition, in experiment [2], the Potency entry was “inactive”.

Take `CCC1=C(OC(=O)N(CC)CC)N2C(=O)OC(=NCCc3c[nH]c4ccccc34)[C@]2(Cc2ccccc2)[C@H]2C1=CC[C@H]1C(=O)N(CC)C(=O)[C@H]12`: in experiment [1], the Potency was 2 µM (active). The Potency result in experiment [2] was “inactive”.

On to `CCC1=C2CC[C@H]3C(=O)N(CC)C(=O)[C@H]3[C@H]2[C@@]2(Cc3ccccc3)C(=NCC3CC3)OC(=O)N2C1=O`, for which, in experiment [1], the Potency is 2.51 µM (active). In experiment [2], the Potency result is “inactive”.

Turning to `COc1cccc([C@H]2Oc3ccc(OC)cc3/C(=N\OC[C@@H](O)[C@@H]3O[C@@H]4OC(C)(C)O[C@@H]4[C@H]3O)[C@@H]2O)c1`, the Potency in experiment [1] was 3.98 µM (active). Moreover, the activity change, positive = activation in experiment [2] was -69.8% [at 11.4 µM].

For the compound `CCC1=C(OC(=O)N(CC)CC)N2C(=O)OC(=NCCOC)[C@]2(C)[C@H]2C1=CC[C@H]1C(=O)N(CC)C(=O)[C@H]12`, in experiment [1], the Potency was 7.94 µM (active). For the same compound, the Potency entry in experiment [2] is “inactive”.

Turning to `C#CCCCO/N=C1/C[C@@H](O)[C@@H](O)[C@@H]2[C@@H]3C(=O)N([C@@H](C)c4ccccc4)C(=O)[C@H]3CC[C@@H]12`, the Potency in experiment [1] is 3.98 µM (active). Further, the activity change, positive = activation in experiment [2] is -86% [at 11.4 µM].

Consider `C/C(CCN1CCCCc2nc(C)c(C)cc21)=N\O[C@@H](C)c1cn([C@H](CO)Cc2ccccc2)nn1`, for which the Potency in experiment [1] was 3.98 µM (active) and 5.01 µM (active). For the same compound, in experiment [2], the activity change, positive = activation was -72.3% [at 11.4 µM] and -80.4% [at 11.4 µM].

As for `CN1C[C@@H]2C(c3ccc(C(F)(F)F)cc3)C3(c4ccc(C#N)cc4)CC2(C3)[C@H]1c1ccccc1` (stereo partly drawn), in experiment [1], the Potency is 20 µM (active). Besides, in experiment [2], the Potency entry was “inactive”.

For the compound `COC(=O)[C@@H]1C[C@@]2(O)[C@H](O)[C@H](O)[C@H](O)C[C@H]2N1Cc1ccccc1OS(=O)(=O)c1ccc(C)cc1`, the Potency in experiment [1] was 7.94 µM (active). The Potency result in experiment [2] was “inactive”.
